This is part of a sample that, as a whole, favours compounds with a hit. Of some 83,000 tested, about 20% had one in any assay.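 How to read the values: 0–100, growth inhibition (40 = 60% inhibited); 0, no net growth; -100 to 0, cell death (-40 = 40% of starting cells died; -100 = all dead).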 Unmarked numbers belong to inactive results. Active and inactive are the calls of the source. How the source made its calls: active means growth percent below 10; inactive means the rest.
What was measured:
Test in all cases: NCI-60 one-dose screen, 48 h (100 = growth as untreated, 0 = no growth, -100 = all killed)
Conditions in all cases: 10 µM unless noted
[1] = test system: NCI-H23 lung
[2] = test system: NCI-H226 lung
[3] = test system: NCI-H322M lung
[4] = test system: HOP-62 NSCLC
[5] = test system: NCI-H460 lung
[6] = test system: HOP-92 NSCLC
[7] = test system: NCI-H522 lung
[8] = test system: A549/ATCC NSCLC
[9] = test system: 786-0 renal
[10] = test system: COLO 205 colon

| Structure (SMILES) | growth [1] [%] | growth [2] [%] | growth [3] [%] | growth [4] [%] | growth [5] [%] | growth [6] [%] | growth [7] | growth [8] [%] | growth [9] [%] | growth [10] [%] |
| --- | --- | --- | --- | --- | --- | --- | --- | --- | --- | --- |
| CCOP(=O)(OCC)/C(=C\N1C(=O)CC(=O)NC1=S)C(=O)OC | 97.9 | 95.7 | 107 | 88 | 103 | 107 | 104% | 99.7 | 108 | 99.5 |
| CC(c1ccccc1)N(C)C (stereo not given) | 110 | 95.3 | 92.3 | 87.9 | 107 | 111 | 98% | 106 | 104 | 103 |
| CCC(=O)Oc1ccc2ccccc2c1 | 100 | 90.2 | 103 | 81 | 99.9 | 86.1 | 99.5% | 99.4 | 96.9 | 102 |
| CCCCCCCCCCCCCCCCOc1ccccc1NC(=O)CC(C)=O | 111 | 105 | 109 | 112 | 112 | 96.4 | 87.1% | 91.7 | 59.8 | 131 |
| COc1cc(C(=O)O)c(O)c(C(C)(C)C)c1 | 102 | 102 | 107 | 104 | 105 | 88.2 | 106% | 102 | 101 | 107 |
| CC(=O)Oc1c(Cl)cccc1-c1ccccc1 | 111 | 98.9 | 92.7 | 103 | 102 | 94.8 | 94.3% | 89.9 | 104 | 111 |
| CCOC(=O)c1ccc(C(C)(C)C)cc1 | 102 | 101 | 101 | 107 | 109 | 117 | 105% | 102 | 104 | 108 |
| CC(=O)NNC(=S)N/C=C/c1c(C)ccc([N+](=O)[O-])c1[N+](=O)[O-] | 94.8 | 110 | 111 | 103 | 102 | 100 | 87.8% | 102 | 97.2 | 101 |
| Cn1c(=O)c2[nH]c(CC(=O)O)nc2n(C)c1=O | 100 | 90.9 | 99.6 | 97.2 | 110 | 113 | 86.4% | 91.4 | 106 | 109 |
| COc1cccc2c1Cc1ccccc1-2 | 94.9 | 94.4 | 114 | 113 | 110 | 106 | 103% | 107 | 110 | 109 |
| Nc1cc(F)ccc1[N+](=O)[O-] | 103 | 95.9 | 92.6 | 110 | 103 | 89.5 | 106% | 116 | 94.1 | 116 |
| CCCC(OC(C)=O)c1ccc2c(c1)OCO2 (stereo not given) | 97.7 | 99.4 | 97.8 | 98.7 | 106 | 104 | 103% | 104 | 100 | 107 |
| O=Cc1ccc(Cl)c(Cl)c1 | 99.1 | 98.1 | 106 | 97 | 107 | 68.5 | 96.5% | 102 | 109 | 104 |
| CCCC(=O)CC(=O)c1ccccc1 | 96 | 91.7 | 95.1 | 92.8 | 106 | 95.6 | 78.1% | 97.9 | 103 | 113 |
| CNc1ccccc1C(N)=O | 99 | 103 | 97.3 | 95.9 | 108 | 110 | 98.1% | 97.4 | 101 | 115 |
| CN1CCN(C(=S)S)CC1 | 104 | 109 | 129 | 108 | 116 | 104 | 94.5% | 94 | 105 | 80.9 |
| Cn1c(=O)[nH]c2ccccc2c1=O | 104 | 109 | 105 | 99.6 | 111 | 143 | 96.6% | 100 | 97.5 | 114 |
| CC(=O)NC(CCC(=O)c1ccccc1)C(=O)O (stereo not given) | 101 | 91.1 | 98.5 | 76.2 | 102 | 97.6 | 90.2% | 63.3 | 87.9 | 108 |
| Cc1ccc([N+](=O)[O-])c(C)n1 | 108 | 106 | 101 | 106 | 112 | 84.2 | 98.9% | 105 | 114 | 111 |
| CCCNS(=O)(=O)c1ccc(Cl)cc1 | 104 | 113 | 93.6 | 86.6 | 103 | 104 | 96.6% | 94.5 | 97.6 | 102 |
| Cc1cc(NC(=O)c2ccccc2)c(Cl)cc1N | 98.6 | 97.1 | 97.7 | 96.7 | 99.9 | 106 | 79.5% | 99.4 | 92.1 | 129 |
| C=CCc1cc(OC)c(OC)c(OC)c1 | 95.6 | 104 | 117 | 104 | 97.1 | 108 | 101% | 96.2 | 108 | 108 |
| O=C1C=Cc2ccccc2/C1=C/c1[nH]c(=O)[nH]c1O | 51.7 | 45.2 | 57.8 | 41.3 | 84.8 | 45.9 | -17.7% (active) | 82 | 27.6 | 34.3 |
| CN(C)c1ccc(O)c2c1CC1CC3C(N(C)C)C(=O)C(C(N)=O)=C(O)C3(O)C(=O)C1=C2O (stereo not given) | 51.1 | 71 | 38.7 | 55 | 29.1 | 21.7 | 35.6% | 21.3 | 45.3 | 56.3 |
| COc1cccc(C(=O)NNC(=O)c2cccc3ccccc23)c1 | 107 | 105 | 122 | 97.7 | 117 | 97.2 | 102% | 96 | 104 | 108 |
| CCOc1ccc(C(=O)NCC(C)C)cc1 | 107 | 104 | 101 | 95.8 | 103 | 103 | 97.8% | 108 | 97.6 | 101 |
| CCCc1cccc(CCC)c1NC(=O)Nc1cc(Cl)cc(Cl)c1 | 101 | 98.1 | 96.8 | 104 | 118 | 98.8 | 85.7% | 93.8 | 93.9 | 120 |
| CC(O)C(F)(F)C(F)(F)C(F)(F)F (stereo not given) | 111 | 102 | 114 | 104 | 110 | 117 | 93.8% | 110 | 102 | 116 |
| COc1ccc(Nc2cc(Cl)ccc2C(=O)O)cn1 | 102 | 103 | 128 | 111 | 113 | 101 | 100% | 103 | 111 | 103 |
